Screens from PubChem.
Most compounds without a hit are left out; they make up all but 19% or so of the library.
S-ASM inh = Inhibitors of Secretory Acid Sphingomyelinase (S-ASM): qHTS | placental ASM, HMU-PC fluorogenic substrate, 60 min | Potency, µM (highest dose often 57.5 µM), hits mostly inhibitors | 0.006% of 340,000 active | AID 504937, 2011
Target sequence (P17405 47-631 limits assumed): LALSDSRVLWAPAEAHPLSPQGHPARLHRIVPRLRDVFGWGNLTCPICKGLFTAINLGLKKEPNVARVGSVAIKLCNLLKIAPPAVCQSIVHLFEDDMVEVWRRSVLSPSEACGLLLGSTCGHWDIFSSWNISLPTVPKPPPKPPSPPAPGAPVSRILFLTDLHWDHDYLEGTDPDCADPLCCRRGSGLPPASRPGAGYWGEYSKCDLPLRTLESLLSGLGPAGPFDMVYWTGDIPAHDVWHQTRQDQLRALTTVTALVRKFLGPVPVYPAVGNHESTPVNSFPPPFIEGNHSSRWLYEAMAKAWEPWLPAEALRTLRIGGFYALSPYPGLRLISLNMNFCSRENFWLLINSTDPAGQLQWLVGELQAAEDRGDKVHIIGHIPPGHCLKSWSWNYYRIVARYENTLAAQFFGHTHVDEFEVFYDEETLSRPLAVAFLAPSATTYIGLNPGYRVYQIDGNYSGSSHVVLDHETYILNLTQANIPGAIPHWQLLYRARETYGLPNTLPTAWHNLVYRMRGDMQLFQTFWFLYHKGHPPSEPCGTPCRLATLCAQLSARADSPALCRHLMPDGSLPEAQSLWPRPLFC
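qHTS format. ASM enzyme prepared from human placenta hydrolyses the fluorogenic substrate HMU-PC0 (9 uM final) over 60 min at 37 °C after a 10 min compound preincubation.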
TGFb SMAD3 inh = qHTS for Inhibitors of TGF-b | Potency, µM (doses to about 46.1 µM), hits mostly inhibitors | 1.2% of 410,000 active | HepG2 CAGA-GFP TGF-b/SMAD3 reporter, GFP fluorescence, 18 h; TGF-beta stimulated, 500 pg/mL final; note: nearly all actives have a fitted effect of over 65% in size
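Inhibition of TGF-beta-driven CAGA-GFP reporter expression in HEPG2 cells is measured by cellular GFP fluorescence after 18 h stimulation with 500 pg/mL recombinant TGF-beta in 1% FBS medium at 37 degrees C.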
HepG2 viability = qHTS for Inhibitors of TGF-b: Cytotox Counterscreen. HepG2 CAGA-GFP viability, ATP luminescence, 18 h. 0.76% of 410,000 active. Potency, µM (series often up to 46.1 µM), actives largely listed as cytotoxic
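CellTiter-Glo luminescence gave cytotoxicity after 18 hours at 37 degrees C. The cells were HepG2 CAGA-GFP in 1% FBS DMEM, stimulated with 500 pg/mL TGF-beta after compound addition. %Activity was normalised to no-cell wells (complete cell-killing) and DMSO (no toxicity), and curves were fitted and classified.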
TDP1 cell CPT = qHTS for Inhibitors of human tyrosyl-DNA phosphodiesterase 1 (TDP1): qHTS in cells in presence of CPT | Potency, µM (series often up to 46.2 µM), hits mostly inhibitors | 12% of 420,000 active | chicken DT40 Tdp1-/-;hTDP1 cells + 20 nM CPT, ATP luminescence, 48 h; note: nearly all actives have a fitted effect of over 55% in size
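Chicken DT40 Tdp1-/- cells stably complemented with human TDP1 were seeded at 400 cells/well in medium containing 20 nM camptothecin, exposed to pin-transferred compounds, and grown at 37 °C for at least 48 hr. Viability was read as ATP luminescence.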
TDP1 cell noCPT = qHTS for Inhibitors of human tyrosyl-DNA phosphodiesterase 1 (TDP1): qHTS in cells in absence of CPT; DT40 Tdp1-/- hTDP1 cells, no CPT, ATP luminescence, 48 h; AID 686978, 2013; Potency, µM (doses to about 46.2 µM), hits mostly inhibitors; 15% of 420,000 active; note: nearly all actives have a fitted effect of over 55% in size
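Camptothecin absent (DMSO only). Human TDP1-complemented DT40 knockout cells, 400 cells/well, 37 °C for minimum 48 hr; ATP measured via CellTiter-Glo, 30 min dark incubation, luminescence.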
IL-1B inflam inh = qHTS for Inhibitors of Inflammasome Signaling: IL-1-beta AlphaLISA Primary Screen; THP-1 LPS/ATP IL-1B secretion, AlphaLISA, 16 h; stronger effect = lower value; activity change, % at 57.5 µM; 4.7% of 360,000 active; in the data active = activity change below about -50%; inconclusive = mostly about -30% to -49%
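THP-1 cells pretreated 1 hr with compounds (up to 57.5 uM final), then stimulated with LPS (250 ng/mL final) plus ATP (1.25 mM final); secreted IL-1B measured by AlphaLISA after 16 hr, decreased signal indicating inhibition.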
A number is an active result; 0 = inactive; ? = inconclusive; - = not tested or not shown; [ ] = dose if it differs, or a comment. Unless noted, calls come from the whole dose curve; as a rule, active = well fitted curve in the direction sought with a large enough effect; inconclusive = small, poorly fitted or top-dose-only effect, or another doubt; inactive = no such curve, though single readings can be large; an effect the other way counts as inactive or inconclusive.

SMILES	S-ASM inh	TGFb SMAD3 inh	HepG2 viability	TDP1 cell CPT	TDP1 cell noCPT	IL-1B inflam inh
O=C(OC1CCCCC1=O)c1cccc(S(=O)(=O)N2CCCCC2)c1 (stereo not given)	0	0	0	0	0	0
COc1cc(NCC2COc3c(ccc(OC)c3OC)C2=O)c([N+](=O)[O-])cc1OC (stereo not given)	-	?	0	18µM	18µM	0
COc1ccc(CCSc2nnc(C3CCCCC3)n2N)cc1	0	0	0	?	11.6µM	0
O=c1[nH]c(Cc2cccc(C(F)(F)F)c2)nc2ccccc12	0	?	0	0	?	0
COc1ccc(-c2cc(C(=O)N3CCN(c4ccccc4)CC3)no2)cc1OC	0	0	0	0	?	0
Cc1cc(C)c(C(=O)C(C)OC(=O)C2=COCCO2)cc1C (stereo not given)	0	0	0	0	0	0
Cc1ccc(OCC(=O)NNC(=S)NC(=O)c2cccs2)c(C)c1	0	0	0	16µM	16µM	0
CSc1ccccc1NC(=O)COC(=O)Cn1cc(C(F)(F)F)ccc1=O	0	0	0	?	?	0
NC(=O)C1(Nc2ccc(-c3ccc(Cl)cc3)cc2)CCCC1	0	0	0	16µM	?	0
CC1C(=O)N(Cc2cn(CCC3OCCO3)nn2)CCS(=O)(=O)N1Cc1ccc(-c2ccncc2)cc1 (stereo not given)	-	0	0	0	0	0
COc1ccc(OC)c(C2=NNC(=NCc3ccc4c(c3)OCO4)SC2)c1	0	?	0	?	?	0
CSc1nc(O)c(C(c2ccc(O)cc2)c2c(O)nc(SC)[nH]c2=O)c(=O)[nH]1	0	0	0	0	0	0
CCOC(=O)C1CCCN(C(=O)c2ccc(-c3ccc([N+](=O)[O-])cc3)o2)C1 (stereo not given)	-	?	0	11.6µM	11.6µM	0
CCN(CC)CCNCC1C(=O)O[C@@H]2C[C@@]3(C)CCC[C@H](C)C3=C[C@H]12 (stereo not given in full)	0	?	0	?	13µM	-
O=C(NC1CCCN(Cc2ccc(Cl)cc2)C1)c1c(F)ccc(F)c1F (stereo not given)	0	0	0	0	0	0
O=C1C[C@@H]2CCN3C(=O)CCC[C@@H]([C@H]23)[C@@H]1Cc1ccccc1	0	0	0	0	0	0
Nc1ccc(C(=O)c2cccs2)cc1[N+](=O)[O-]	0	0	0	0	0	0
COc1cccc(-c2cc(=O)c3cc(NC(=O)c4ccccc4)ccc3[nH]2)c1	0	?	0	4.6µM	4.1µM	0
O=C(Nc1ccccc1)c1cc(S(=O)(=O)Nc2cccnc2)ccc1Cl	0	0	0	0	0	0
O=C(NCCCCNC(=O)c1ccccc1F)c1ccccc1F	0	0	0	0	?	0
CCOC(=O)c1c(-c2ccc(C)cc2)csc1NC(=O)/C(C#N)=C/c1ccc(O)c(OC)c1	0	0	0	?	14.6µM	0
O=C1CN(c2nc(-c3ccccc3)c3cc(Cl)ccc3n2)c2ccccc2N1	0	0	0	16µM	21µM	0
Cn1c(SCC(=O)NC2CCCC2)nnc1C(F)(F)F	0	0	0	0	0	0
COc1ccccc1N(Cc1ccccc1)S(=O)(=O)c1cccc(C(=O)Nc2cc(C)ccn2)c1	0	0	0	?	25.9µM	?
CCc1ccc(OCC(=O)Nc2cc(-c3ccc(C)cc3)no2)cc1	-	0	0	0	0	-
CCOC(=O)c1c(C)[nH]c(C(=O)OCC(=O)N2CCN(S(=O)(=O)c3ccc(C)cc3C)CC2)c1C	0	0	0	?	?	?
C(=NN1CCCCCC1)c1ccc2ccccc2n1	0	0	0	?	16µM	0
